According to PubChem BioAssay:
Results filed as inconclusive are left out. Activity calls are given as the source filed them. Unless noted, how the calls were made is not given here.

Experiments:
[1] = yeast TOR pathway RPL19A-GFP modulators, primary screen, cell-based, S. cerevisiae, multiplex flow cytometry (AID 1862; in the data active means percent of DMSO control GFP below about 86%;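 further: lower values mimic rapamycin by blocking the RPL19A rise seen in DMSO cells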); conditions: S. cerevisiae RPL19A-GFP strain, flow cytometry fluorescence, 3 h; at 10 µM; stronger effect = lower value
[2] = modulators of MEP2-GFP levels in yeast, primary screen, S. cerevisiae, multiplex flow cytometry (AID 1867;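 active means GFP response, as percent of the DMSO control, above the screen-wide mean plus 3 SD, about 139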;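 further: median GFP channel fluorescence of barcode-gated MEP2-GFP cells measured by flow cytometry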); conditions: S. cerevisiae MEP2-GFP strain, 3 h, at 10 µM, stronger effect = higher value
[3] = modulators of CIT2-GFP expression in yeast, primary screen, S. cerevisiae, GFP fusion, multiplex flow cytometry (AID 1870;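 active means percent response above a set limit, the screen-wide mean plus 3 SD, cut at about 130% in these data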;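 further: barcoded CIT2-GFP strain pooled with four other GFP strains with rapamycin as positive control; median GFP fluorescence per well over plate mean of DMSO wells so 100% = DMSO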); conditions: 3 h, at 10 µM, stronger effect = higher value
[4] = modulators of LAP4-GFP expression in yeast, primary screen, S. cerevisiae, multiplex flow cytometry (AID 1873;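 active means GFP signal, as percent of the solvent control, above the screen mean plus 3 SD, about 149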); conditions: 3 h, at 10 µM, stronger effect = higher value
[5] = modulators of AGP1-GFP expression in yeast TOR pathway, primary screen, cell-based, multiplex flow cytometry, S. cerevisiae (AID 1887;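 active means GFP signal above the screen-wide mean plus 3 SD, that is over about 124.5% of the solvent control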;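 further: AGP1-GFP fusion strain of S. cerevisiae within a five-strain barcoded multiplex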); conditions: 3 h, at 10 µM, stronger effect = higher value
[6] = inhibitors of CD8+ T cell-vesicle binding, pilot screen, LFA-1/ICAM-1 modulator project, MLPCN validation set, flow cytometry (AID 2523;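 active means response below a set limit, under 55% cells CD8-positive and vesicle-bound, and CD8 cells' 90th-percentile brightness under 279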;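 on vesicle binding response: mean PE anti-B7-1 fluorescence of CD8+ cells relative to row control; 100% = QL9-loaded vesicles with DMSO vehicle in the same plate row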); conditions: 2C mouse CD8+ T cells, at 7 µM, stronger effect = lower value; double positive events: measured here: CD8+/vesicle+ event percentage
[7] = target: Integrin beta-1 (Homo sapiens) + Integrin alpha-4 (Homo sapiens) (UniProt P13612+P05556); assay: inhibition of HUTS-21 binding to VLA-4, pilot screen, VLA-4 allosteric modulator project, U937 cells, HUTS-21 mAb, flow cytometry, validation set (AID 2674;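 active means inhibition above 50%, about 3 SD of the validation set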;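 further: antibody binding induced by the VLA-4 ligand LDV present at three times its Kd; 0% = LDV ligand with antibody and no compound and 100% = antibody without LDV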); conditions: HUTS-21 LIBS mAb binding, at 6.7 µM, stronger effect = higher value
[8] = superoxide lowering in aged yeast cells, pilot screen, validation compound set (AID 2706;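 active means superoxide response below 65% of plate, a cut near 3 SD across the whole screen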;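 further: yeast exposed to compound for one week at 30 degrees C before staining; 100% = mean of all compound wells on the same plate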); conditions: S. cerevisiae aging, superoxide DHE fluorescence; at 10 µM; stronger effect = lower value
[9] = target: Beta-adrenergic receptor kinase 1 (Homo sapiens) (UniProt P25098); assay: GRK2 binders displacing RNA aptamer, biochemical, validation, human GRK2, bead flow cytometry (AID 488806;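 active means aptamer binding inhibition above 30%, about 3 SD of noise from non-fluorescent compounds; inactive means inhibition at or below 30%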); conditions: bead-bound GRK2, FAM-aptamer displacement, at 10 µM, stronger effect = higher value
Chain of Beta-adrenergic receptor kinase 1 (Homo sapiens) (P25098 whole entry, looked up): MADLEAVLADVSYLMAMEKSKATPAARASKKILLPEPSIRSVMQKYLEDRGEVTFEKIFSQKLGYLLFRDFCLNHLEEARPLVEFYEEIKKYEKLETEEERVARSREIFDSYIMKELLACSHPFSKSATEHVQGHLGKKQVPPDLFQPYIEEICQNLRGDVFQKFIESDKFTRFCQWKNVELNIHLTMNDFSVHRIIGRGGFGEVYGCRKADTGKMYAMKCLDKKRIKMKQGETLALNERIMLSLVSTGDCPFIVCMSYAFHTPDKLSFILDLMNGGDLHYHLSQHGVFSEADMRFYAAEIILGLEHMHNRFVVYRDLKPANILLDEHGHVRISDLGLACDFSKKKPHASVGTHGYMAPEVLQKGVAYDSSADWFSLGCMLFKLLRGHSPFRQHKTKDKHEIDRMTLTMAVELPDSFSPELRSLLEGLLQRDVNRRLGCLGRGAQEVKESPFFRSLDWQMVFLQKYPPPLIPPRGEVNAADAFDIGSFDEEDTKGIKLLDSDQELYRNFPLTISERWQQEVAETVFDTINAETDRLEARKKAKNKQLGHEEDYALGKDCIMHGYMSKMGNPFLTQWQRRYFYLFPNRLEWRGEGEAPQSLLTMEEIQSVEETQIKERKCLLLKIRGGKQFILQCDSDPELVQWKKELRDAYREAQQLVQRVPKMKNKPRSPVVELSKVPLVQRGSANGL

[10] = target: Beta-2 adrenergic receptor (Homo sapiens) (UniProt P07550); assay: beta2AR agonists driving receptor internalization, pilot screen, cell-based, FAP fluorogen, flow cytometry, validation set (AID 504459;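 active means percent response above 42, roughly 3 SD of non-fluorescent test compounds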;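 further: agonist-driven loss of surface beta2AR via internalization measured by FAP dye flow cytometry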); conditions: Am2.2-beta2AR cells, FAP surface receptor flow cytometry; at 10 µM; stronger effect = higher value
Chain of Beta-2 adrenergic receptor (Homo sapiens) (P07550 whole entry, looked up): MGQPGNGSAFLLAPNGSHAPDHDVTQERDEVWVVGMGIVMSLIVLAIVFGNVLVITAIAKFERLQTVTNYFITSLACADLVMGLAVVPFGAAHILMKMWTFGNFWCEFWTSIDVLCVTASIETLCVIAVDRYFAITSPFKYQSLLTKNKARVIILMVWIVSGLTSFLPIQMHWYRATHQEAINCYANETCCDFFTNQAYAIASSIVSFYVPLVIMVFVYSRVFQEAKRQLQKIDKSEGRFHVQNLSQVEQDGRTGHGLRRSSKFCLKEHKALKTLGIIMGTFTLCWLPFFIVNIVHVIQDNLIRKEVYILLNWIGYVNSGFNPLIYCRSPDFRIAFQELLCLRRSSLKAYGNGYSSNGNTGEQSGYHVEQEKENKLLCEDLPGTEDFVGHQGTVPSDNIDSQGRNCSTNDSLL

[11] = target: AP-2 complex subunit beta (Homo sapiens) (UniProt P63010); assay: inhibitors of arrestin peptide binding to AP2, pilot screen, biochemical, validation set, GST-AP2 beads, flow cytometry (AID 504541;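 active means inhibition above 54%, about 3 SD of non-fluorescent compounds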;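 further: AP2 carries R879A mutation and is captured from E. coli lysate; bead-bound FITC arrestin peptide fluorescence measuring arrestin peptide binding to AP2; 0% = DMSO wells and 100% = excess unlabeled arrestin peptide control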); conditions: FITC arrestin peptide, at 10 µM, stronger effect = higher value
Chain of AP-2 complex subunit beta (Homo sapiens) (P63010 whole entry, looked up, one chain of several): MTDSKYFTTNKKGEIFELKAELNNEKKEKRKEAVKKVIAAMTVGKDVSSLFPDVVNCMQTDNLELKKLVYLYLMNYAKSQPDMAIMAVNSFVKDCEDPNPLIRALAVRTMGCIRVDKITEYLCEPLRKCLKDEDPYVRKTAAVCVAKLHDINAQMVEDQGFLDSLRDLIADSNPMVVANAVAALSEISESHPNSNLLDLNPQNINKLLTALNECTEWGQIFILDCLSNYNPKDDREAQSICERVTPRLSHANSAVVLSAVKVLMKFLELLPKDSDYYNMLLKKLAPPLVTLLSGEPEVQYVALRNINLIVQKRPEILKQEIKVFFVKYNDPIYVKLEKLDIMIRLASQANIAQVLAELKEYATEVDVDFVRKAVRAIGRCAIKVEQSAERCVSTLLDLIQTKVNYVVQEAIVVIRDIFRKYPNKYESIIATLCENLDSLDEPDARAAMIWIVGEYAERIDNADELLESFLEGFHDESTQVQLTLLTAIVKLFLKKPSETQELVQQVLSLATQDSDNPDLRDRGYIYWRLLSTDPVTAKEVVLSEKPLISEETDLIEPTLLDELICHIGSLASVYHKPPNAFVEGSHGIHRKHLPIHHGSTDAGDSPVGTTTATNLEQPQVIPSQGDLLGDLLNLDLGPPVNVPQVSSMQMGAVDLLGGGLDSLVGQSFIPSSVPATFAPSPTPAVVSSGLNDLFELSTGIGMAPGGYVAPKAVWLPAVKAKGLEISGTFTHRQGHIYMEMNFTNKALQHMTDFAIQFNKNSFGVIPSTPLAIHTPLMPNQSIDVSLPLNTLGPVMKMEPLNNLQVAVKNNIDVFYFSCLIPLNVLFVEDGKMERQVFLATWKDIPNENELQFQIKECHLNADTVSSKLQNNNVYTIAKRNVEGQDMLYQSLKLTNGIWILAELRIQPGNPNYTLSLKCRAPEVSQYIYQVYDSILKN

[12] = yeast V-ATPase proton transport modulators, S. cerevisiae, pHLuorin, HTS validation (AID 504600; in the data active means response above about 15%;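 further: plate controls were DMSO for no effect and reference compound for full effect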); conditions: S. cerevisiae pHLuorin cytosolic pH, at 10 µM, stronger effect = higher value
[13] = test system: anti-desmoglein-3 scFv antibody binding to human DSG3; assay: inhibitors of anti-DSG3 scFv binding to DSG3, pilot screen, biochemical, validation compound set, bead-based, flow cytometry (AID 588368;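 active means binding below the plate cutoff, the plate median minus 3 SD, with a reading above zero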;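 further: signal is the median channel fluorescence of bead-bound GFP antibody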); conditions: Protein G beads, DSG3-Fc, scFv-GFP binding, at 10 µM, stronger effect = lower value
[14] = test system: Botulinum neurotoxin type F light chain protease (Clostridium botulinum); assay: Botulinum neurotoxin type F light chain protease inhibition, multiplex microsphere flow cytometry, validation set (AID 588459); conditions: multiplex microsphere protease substrate cleavage assay, at 10 µM, stronger effect = higher value
[15] = target: Botulinum neurotoxin type A (Clostridium botulinum) (UniProt P0DPI0); assay: BoNT/A light chain protease inhibitors, biochemical, multiplex microsphere flow cytometry, validation set (AID 588460); conditions: at 10 µM, stronger effect = higher value
Chain of Botulinum neurotoxin type A (Clostridium botulinum) (P0DPI0 whole entry, looked up): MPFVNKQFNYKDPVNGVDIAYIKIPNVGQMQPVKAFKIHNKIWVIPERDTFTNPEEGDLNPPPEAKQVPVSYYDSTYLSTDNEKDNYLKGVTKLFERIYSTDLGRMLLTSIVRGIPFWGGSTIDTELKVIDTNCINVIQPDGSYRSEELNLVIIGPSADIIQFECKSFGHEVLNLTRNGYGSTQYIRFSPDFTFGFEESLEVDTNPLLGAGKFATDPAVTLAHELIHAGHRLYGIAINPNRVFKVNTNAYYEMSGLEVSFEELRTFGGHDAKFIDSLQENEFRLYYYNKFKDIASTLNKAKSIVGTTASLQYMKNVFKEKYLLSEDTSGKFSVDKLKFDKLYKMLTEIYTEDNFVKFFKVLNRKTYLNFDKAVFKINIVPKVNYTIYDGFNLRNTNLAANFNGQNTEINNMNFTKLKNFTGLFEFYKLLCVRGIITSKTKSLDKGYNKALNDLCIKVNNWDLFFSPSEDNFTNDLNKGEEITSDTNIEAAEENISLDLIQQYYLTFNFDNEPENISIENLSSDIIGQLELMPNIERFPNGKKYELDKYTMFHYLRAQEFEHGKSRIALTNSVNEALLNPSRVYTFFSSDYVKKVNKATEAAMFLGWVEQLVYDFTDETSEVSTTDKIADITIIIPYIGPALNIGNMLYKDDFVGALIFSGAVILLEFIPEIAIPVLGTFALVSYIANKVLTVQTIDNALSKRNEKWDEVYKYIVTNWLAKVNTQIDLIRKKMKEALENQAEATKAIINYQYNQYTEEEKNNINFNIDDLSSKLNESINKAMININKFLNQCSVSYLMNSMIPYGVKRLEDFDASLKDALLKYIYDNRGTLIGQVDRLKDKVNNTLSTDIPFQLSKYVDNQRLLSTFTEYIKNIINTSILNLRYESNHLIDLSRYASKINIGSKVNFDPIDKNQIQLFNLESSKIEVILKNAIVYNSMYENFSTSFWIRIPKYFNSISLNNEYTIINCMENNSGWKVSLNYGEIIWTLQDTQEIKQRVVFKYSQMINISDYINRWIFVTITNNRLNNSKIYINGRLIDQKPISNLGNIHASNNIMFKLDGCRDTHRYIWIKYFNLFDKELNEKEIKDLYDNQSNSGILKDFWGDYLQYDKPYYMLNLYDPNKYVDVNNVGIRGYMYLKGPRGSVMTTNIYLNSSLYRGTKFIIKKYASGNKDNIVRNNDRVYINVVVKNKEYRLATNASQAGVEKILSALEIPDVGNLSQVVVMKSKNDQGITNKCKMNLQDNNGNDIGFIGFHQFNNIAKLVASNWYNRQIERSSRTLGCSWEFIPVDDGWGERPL

[16] = target: Lethal factor (Bacillus anthracis) (UniProt P15917); assay: Lethal factor protease inhibitors, Bacillus anthracis, multiplex microsphere cleavage assay, validation set (AID 588461); conditions: flow cytometry, at 10 µM, stronger effect = higher value
Chain of Lethal factor (Bacillus anthracis) (P15917 whole entry, looked up): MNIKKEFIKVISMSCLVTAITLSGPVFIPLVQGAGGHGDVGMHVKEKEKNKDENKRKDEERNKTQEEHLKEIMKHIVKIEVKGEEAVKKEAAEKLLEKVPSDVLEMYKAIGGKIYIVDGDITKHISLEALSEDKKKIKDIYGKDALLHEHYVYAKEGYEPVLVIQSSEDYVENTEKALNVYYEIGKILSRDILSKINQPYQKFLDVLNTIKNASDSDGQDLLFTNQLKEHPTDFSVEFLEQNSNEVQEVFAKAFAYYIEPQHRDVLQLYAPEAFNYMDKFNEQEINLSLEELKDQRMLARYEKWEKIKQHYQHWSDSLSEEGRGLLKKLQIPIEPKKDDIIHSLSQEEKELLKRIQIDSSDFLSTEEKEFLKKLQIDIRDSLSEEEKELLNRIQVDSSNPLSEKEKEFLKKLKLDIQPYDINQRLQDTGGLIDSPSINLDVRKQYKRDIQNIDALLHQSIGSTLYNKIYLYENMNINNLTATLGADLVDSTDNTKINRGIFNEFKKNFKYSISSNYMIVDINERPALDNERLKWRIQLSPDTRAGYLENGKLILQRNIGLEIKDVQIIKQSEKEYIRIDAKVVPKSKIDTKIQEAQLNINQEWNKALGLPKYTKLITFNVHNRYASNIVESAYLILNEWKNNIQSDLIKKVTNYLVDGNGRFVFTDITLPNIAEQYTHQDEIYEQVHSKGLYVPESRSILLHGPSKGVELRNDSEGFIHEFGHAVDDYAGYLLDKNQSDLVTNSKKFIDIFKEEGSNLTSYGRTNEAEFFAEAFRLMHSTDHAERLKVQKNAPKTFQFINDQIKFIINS

[17] = inhibitors of fungal efflux pumps CDR1, CDR2, MDR1, pilot screen, validation compound set, multiplex, phenotypic (AID 588506;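 active means efflux inhibition above 0.42, the validation set average plus 4 SD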;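 further: Nile Red retained in cells so higher fluorescence means more efflux inhibition; 0 = negative control wells and 1 = enniatin B 25 µM full block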); conditions: S. cerevisiae pump-expressing triplex, Nile Red efflux flow cytometry; at 10 µM; stronger effect = higher value
[18] = target: ATP-binding cassette sub-family B member 6 (Homo sapiens) (UniProt Q9NP58); assay: ABCB6 transporter inhibitors, pilot screen, K562-ABCB6 cells, flow cytometry, validation set (AID 588550;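 active means inhibition above the screen-wide mean plus 3 SD, about 51%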;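 further: 0% = DMSO wells and 100% = benzethonium chloride 70 µM positive control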); conditions: K562-ABCB6 porphyrin accumulation, 1 h, at 10 µM, stronger effect = higher value
Chain of ATP-binding cassette sub-family B member 6 (Homo sapiens) (Q9NP58 whole entry, looked up): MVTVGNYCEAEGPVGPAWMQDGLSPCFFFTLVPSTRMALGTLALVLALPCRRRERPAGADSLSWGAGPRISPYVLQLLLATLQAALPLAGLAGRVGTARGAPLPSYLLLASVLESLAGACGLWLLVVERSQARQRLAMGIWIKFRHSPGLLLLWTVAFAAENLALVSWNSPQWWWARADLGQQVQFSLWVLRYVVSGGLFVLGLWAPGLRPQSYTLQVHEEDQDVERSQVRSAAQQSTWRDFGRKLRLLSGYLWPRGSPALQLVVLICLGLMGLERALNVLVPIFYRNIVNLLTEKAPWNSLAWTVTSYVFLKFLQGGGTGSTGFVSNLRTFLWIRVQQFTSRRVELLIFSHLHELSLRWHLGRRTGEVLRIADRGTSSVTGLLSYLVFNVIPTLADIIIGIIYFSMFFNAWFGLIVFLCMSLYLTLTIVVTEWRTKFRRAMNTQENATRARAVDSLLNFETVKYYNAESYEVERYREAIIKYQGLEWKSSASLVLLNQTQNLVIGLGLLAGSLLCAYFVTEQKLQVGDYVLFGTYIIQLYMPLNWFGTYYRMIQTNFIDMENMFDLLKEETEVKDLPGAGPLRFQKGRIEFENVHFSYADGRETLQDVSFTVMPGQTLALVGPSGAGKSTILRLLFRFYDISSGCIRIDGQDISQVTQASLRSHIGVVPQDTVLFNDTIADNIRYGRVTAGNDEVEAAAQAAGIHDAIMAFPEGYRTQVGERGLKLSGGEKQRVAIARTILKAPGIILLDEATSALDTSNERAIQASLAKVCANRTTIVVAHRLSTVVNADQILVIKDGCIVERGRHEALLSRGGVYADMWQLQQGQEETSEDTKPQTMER

[19] = promoters of myeloid differentiation in arrested cells, primary screen, cell-based, GFP/MAC1 double positive, flow cytometry, validation set (AID 588685;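 active means differentiation response of at least 50%, scaled between solvent and reference control, from cells with both markers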;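 further: compound exposure lasts four days before antibody staining and flow analysis; 0% = DMSO wells and 100% = 5 µM fulvestrant positive control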); conditions: ER-HoxA9 marrow cells, stronger effect = higher value

Row | SMILES | percent of DMSO control GFP [1] | GFP response vs DMSO [2] | percent response of DMSO control [3] | GFP response vs DMSO [4] | GFP response, % of DMSO [5] | double positive events [6] [%] | vesicle binding response [6] | inhibition [7] | superoxide response (% of plate) [8] | aptamer binding inhibition [9] | response [10] | inhibition [11] | response [12] | binding (% of control) [13] | inhibition [14] | inhibition [15] | inhibition [16] | efflux inhibition (fraction of control) [17] | inhibition [18] | differentiation response [19]
1 | CC(C)C[C@H]1C(=O)N2CCCC2[C@]2(O)O[C@](NC(=O)[C@@H]3C=C4c5cccc6[nH]cc(c56)CC4N(C)C3)(C(C)C)C(=O)N12 (stereo not given in full) | 93.5% (inactive) | 116% (inactive) | 96.6% (inactive) | 79.2% (inactive) | 96.6% (inactive) | 61.2 | 108% (inactive) | -162% (inactive) | 94.2% (inactive) | 5% (inactive) | -35.9% (inactive) | 4.91% (inactive) | 3.06% (inactive) | 109% (inactive) | -7% (inactive) | -1.6% (inactive) | -34.6% (inactive) | 0.41 (inactive) | 10% (inactive) | -6.55% (inactive)
2 | COc1ccc(-c2nc3ccccc3c(=O)o2)cc1 | 103% (inactive) | 95.2% (inactive) | 92% (inactive) | 106% (inactive) | 87.9% (inactive) | 78.9 | 308% (inactive) | -19.5% (inactive) | 99.5% (inactive) | 1% (inactive) | 12.6% (inactive) | -5.48% (inactive) | -0.56% (inactive) | 102% (inactive) | 1.8% (inactive) | 1.3% (inactive) | 0.8% (inactive) | 0.22 (inactive) | -2% (inactive) | 2.4% (inactive)
3 | CC12CN3CC(C)(CN(C1)C3c1cccs1)C2O (stereo not given) | 105% (inactive) | 98.3% (inactive) | 109% (inactive) | 83.5% (inactive) | 104% (inactive) | 67 | 976% (inactive) | 4.73% (inactive) | 106% (inactive) | 2% (inactive) | -7.61% (inactive) | 1.53% (inactive) | 1.19% (inactive) | 98% (inactive) | -2.4% (inactive) | -1.2% (inactive) | 7.5% (inactive) | -0.07 (inactive) | 0% (inactive) | 0.24% (inactive)
4 | C[N+]1(C)CCOC(O)(c2ccc(-c3ccc(C4(O)C[N+](C)(C)CCO4)cc3)cc2)C1 (stereo not given) | 94.6% (inactive) | 126% (inactive) | 101% (inactive) | 76.5% (inactive) | 88% (inactive) | 64.9 | 192% (inactive) | 9.37% (inactive) | 113% (inactive) | -3% (inactive) | -10.1% (inactive) | 1.77% (inactive) | 2.1% (inactive) | 101% (inactive) | 1.7% (inactive) | 0.1% (inactive) | 0.5% (inactive) | 0.19 (inactive) | 15% (inactive) | 2.46% (inactive)
5 | O=C1CCCC2=C1C(c1cccnc1)Nc1ccccc1N2 (stereo not given) | 105% (inactive) | 95.1% (inactive) | 121% (inactive) | 89.4% (inactive) | 107% (inactive) | 64.4 | 211% (inactive) | -5.64% (inactive) | 98% (inactive) | -2% (inactive) | -5.46% (inactive) | -4.18% (inactive) | -6.46% (inactive) | 99.8% (inactive) | 0.4% (inactive) | -2.1% (inactive) | -4% (inactive) | -0.07 (inactive) | -9% (inactive) | -4.64% (inactive)
6 | CCN(CC)CCOC(=O)C(O)(c1ccccc1)c1ccccc1 | 102% (inactive) | 108% (inactive) | 96.5% (inactive) | 92.6% (inactive) | 94.5% (inactive) | 62 | 152% (inactive) | 2.93% (inactive) | 90.4% (inactive) | 2% (inactive) | 10.4% (inactive) | 0.48% (inactive) | -1.11% (inactive) | 108% (inactive) | -2% (inactive) | -0.9% (inactive) | -5.6% (inactive) | -0.095 (inactive) | -101% (inactive) | 7.13% (inactive)
7 | CC(C)CC12CN3CCN(CC(C3)C1O)C2 (stereo not given) | 89.8% (inactive) | 116% (inactive) | 111% (inactive) | 89.7% (inactive) | 105% (inactive) | 65.4 | 153% (inactive) | -2.27% (inactive) | 91.5% (inactive) | -7% (inactive) | 4.34% (inactive) | -0.1% (inactive) | -1.9% (inactive) | 110% (inactive) | 3.6% (inactive) | -0.7% (inactive) | -4.5% (inactive) | -0.28 (inactive) | 13% (inactive) | 10.6% (inactive)
8 | C[C@@H]1O[C@@H](O[C@H]2C[C@@H](O)[C@]3(CO)[C@H]4[C@H](O)C[C@]5(C)[C@@H](C6COC(=O)C6)CC[C@]5(O)[C@@H]4CC[C@]3(O)C2)[C@H](O)[C@H](O)[C@H]1O (stereo not given in full) | 97.3% (inactive) | 102% (inactive) | 105% (inactive) | 112% (inactive) | 119% (inactive) | 62.7 | 183% (inactive) | 6.55% (inactive) | 94.2% (inactive) | 1% (inactive) | -12.8% (inactive) | -5.57% (inactive) | -2.1% (inactive) | 104% (inactive) | -0.5% (inactive) | -0.7% (inactive) | 3.5% (inactive) | -0.04 (inactive) | -3% (inactive) | -4% (inactive)
